Data published in PubChem BioAssay (NCI).
About 83,000 compounds went through this panel and 20% of them were active in at least one assay; those are over-represented in the sample as a whole.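 48-hour exposure, single concentration, 96-well plates; percent growth endpoint where 0 means no net growth. Active: below 10.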 Values without a mark were called inactive. The source made the active and inactive calls.

System: SK-MEL-28 melanoma
Test: NCI-60 one-dose screen, 48 h (100 = growth as untreated, 0 = no growth, -100 = all killed)
Settings: 10 µM unless noted

Row | Structure (SMILES) | growth
1 | COc1ccc2c(c1)C(=O)c1c-2c(=O)n(CCCCCCC(=O)NO)c2ccccc12 | -18% (active)
2 | CCC(C)(C)C(=O)O[C@H]1C[C@@H](C)C=C2C=C[C@H](C)[C@H](CC[C@@H]3C[C@@H](O)CC(=O)O3)[C@H]21 | 62.3%
3 | CCC1=C(c2ccc(OC)cc2)C(C)(C)Oc2c1ccc(O)c2CN1CCCC1 | -75.6% (active)
4 | CCCCCCCCCCCCCCCCCC1=NC(C)(C)CN1CCO | -78% (active)
5 | O=C(Nc1ccc(Cl)cc1)Nc1ccc(Nc2nncc3ccccc23)cc1 | 44.1%
6 | COc1cc(C2C=C(c3ccc(C)cc3)Nc3nc(SC)[nH]c(=O)c32)ccc1Oc1ccnc2cc(Cl)ccc12 (stereo not drawn) | 97%
7 | C=C(C[C@@](O)(C(=O)Oc1ccccc1)C(=O)C1CCCCC1)c1ccccc1 | 98%
8 | CCCCCCCC1(C)NC(=O)NC1=O (stereo not drawn) | 87.7%
9 | CCOC(=O)c1c(C)c(C(=O)OCC)n(C)c1C | 116%
10 | COc1ccc(-c2cncn2-c2ccc(-c3nc4cc(OC)c(OC)c(OC)c4s3)cc2)cc1N | 78.5%
11 | CCc1[nH]nc(-c2ccc(OC)cc2)c1-c1ccccc1OCCN(CC)CC | 107%
12 | COc1ncc(-c2ccc3nccc(C#CCN4CCN(S(C)(=O)=O)CC4)c3c2)cc1NS(=O)(=O)c1ccc(F)cc1F | 3.79% (active)
13 | COc1ccc2c(c1)C(=O)c1c-2c(OCCCN(C)C)nc2cc(Br)ccc12 | -48.6% (active)
14 | N#Cc1c(N)[nH]c(S)c1C#N | 113%
15 | CC(O)c1nc2c(c(=O)n(C)c(=O)n2C)n1C (stereo not drawn) | 126%
16 | Cc1ccc(NC(=O)Nc2ccc(-c3cccnc3)cc2N2CCC(CO)CC2)cc1 | 9.36% (active)
17 | CCCCCCCCCCCCCCCCN=C(CC(=O)O)C(=O)O | 103%
18 | COc1ccc(CCN2CCCN3C2=Nc2ccccc2S3(=O)=O)cc1 | 62.5%
19 | Cc1nnc(Nc2ccc(NC(=O)Nc3ccc(Cl)cc3)cc2)c2ccccc12 | -11.9% (active)

Row | Structure (SMILES) | growth
20 | CCCCCCCCCCSc1ncnc2nc[nH]c12 | 116%
21 | C=C(C[C@](O)(C(=O)/C=C/c1ccc(Cl)cc1)C(=O)OC)c1ccccc1 | 95.4%
22 | O=C(/C=C/c1ccccc1Cl)c1ccc(O)cc1 | 96.1%
23 | CC(=O)NC1(C(=O)O)CCCC1 | 88.6%
24 | CCOC(=O)c1cc(-c2cccnc2)nc2c(Cl)cc(Cl)cc12 | 129%
25 | CN1C(=O)/C(=C/c2nc(-c3cccc(F)c3)n3ccccc23)c2ccccc21 | 89.1%
26 | O=C1C(=O)c2ccc(Br)cc2-c2cc(Br)ccc21 | 76.7%
27 | CCN1CCN(c2cc(-c3cn[nH]c3-c3cc(C)cc(OC)c3)nc(-c3cccnc3)n2)CC1 | 87.4%
28 | ClC1=C(Cl)C(Cl)=C(Cl)C1=C/C=C/c1ccccc1 | -74.1% (active)
29 | O=C(CN1CCCCC1)Sc1nnc2sc3ccccc3n12 | 120%
30 | CN1CCN(Cc2ccc(NC(=O)c3[nH]ncc3Nc3ccnc4ccnn34)cc2)CC1 | 65.6%
31 | CC1=CC(=O)C(C(C)=Nc2ccccc2Cl)C(=O)O1 (stereo not drawn) | 105%
32 | CSc1ncc2ncn(C3OC(CO)C(O)C3O)c2n1 (stereo not drawn) | 115%
33 | COc1ccc2nc3cc(Cl)ccc3c(Nc3cc(C(C)C)c(O)cc3C)c2c1 | 71.4%
34 | c1cnc2ccc3ncccc3c2c1 | 85.5%
35 | O=C(Nc1ccc(Cl)cc1)Nc1ccc(Oc2nncc3ccccc23)cc1 | -31.6% (active)
36 | CCCCCCCC/C=C/CCCCCCCC1=NC(C)(C)CN1CCO | -68.4% (active)
37 | CN(CC(=O)N(Cc1ccc(C2CCCCC2)cc1)c1ccc(C(=O)O)cc1)S(=O)(=O)c1c(F)c(F)c(F)c(F)c1F | -51.8% (active)
38 | CCN(CC)CCCNCCCNc1cc(OC)cc2cccnc12 | 99.4%
